TDP1 cell CPT: qHTS for Inhibitors of human tyrosyl-DNA phosphodiesterase 1 (TDP1): qHTS in cells in presence of CPT | actives 12% (n = 420,000) | Potency, µM (highest dose often 46.2 µM), inactives show top-dose activity change, negative = growth inhibition, actives largely listed as inhibitors | chicken DT40 Tdp1-/-;hTDP1 cells + 20 nM CPT, ATP luminescence, 48 h; note: potency is the fitted concentration of half-maximal effect; % is set by controls: 0 for no effect and ±100 for the full control effect; nearly all actives have a fitted effect of over 55% in size
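Chicken DT40 Tdp1-/- cells complemented with human TDP1, 400 cells/well, exposed to compounds plus 20 nM camptothecin for at least 48 h at 37 C; viability read as ATP content by CellTiter-Glo luminescence.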
TDP1 inh: qHTS Assay for Inhibitors of Tyrosyl-DNA Phosphodiesterase (TDP1). Tyrosyl-DNA phosphodiesterase 1 (Homo sapiens), Q9NUW8. recombinant TDP1, AlphaScreen DNA substrate cleavage. Potency, µM (highest dose often 130 µM), inactives show top-dose activity change, negative = inhibition, hits mostly inhibitors. actives 0.28% (n = 350,000). AID 485290, 2010; note: potency is the fitted concentration of half-maximal effect; % is set by controls: 0 for no effect and ±100 for the full control effect; nearly all actives have a fitted effect of over 40% in size
Target sequence (Q9NUW8 whole entry, looked up): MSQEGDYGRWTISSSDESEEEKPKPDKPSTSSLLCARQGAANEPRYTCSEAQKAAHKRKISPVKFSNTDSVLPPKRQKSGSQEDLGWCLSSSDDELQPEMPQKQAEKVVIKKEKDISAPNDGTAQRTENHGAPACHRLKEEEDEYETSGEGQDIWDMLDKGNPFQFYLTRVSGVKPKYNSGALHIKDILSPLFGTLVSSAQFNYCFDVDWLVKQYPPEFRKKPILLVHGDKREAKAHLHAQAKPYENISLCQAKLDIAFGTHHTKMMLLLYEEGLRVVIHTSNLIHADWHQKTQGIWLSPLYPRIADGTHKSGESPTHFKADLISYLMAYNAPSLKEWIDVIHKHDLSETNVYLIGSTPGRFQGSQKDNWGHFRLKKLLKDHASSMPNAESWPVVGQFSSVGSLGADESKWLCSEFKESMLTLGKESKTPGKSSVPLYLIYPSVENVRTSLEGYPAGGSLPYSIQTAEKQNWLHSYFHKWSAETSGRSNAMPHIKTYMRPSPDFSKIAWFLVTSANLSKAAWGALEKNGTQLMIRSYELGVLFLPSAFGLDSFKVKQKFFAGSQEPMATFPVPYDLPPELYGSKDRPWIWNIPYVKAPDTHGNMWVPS
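Steps: enzyme plus compound, 15 min RT; add biotin/phosphotyrosine-FITC oligonucleotide (15 nM final), react 5 min; add donor/acceptor beads (10 ug/ml final), 10 min; read AlphaScreen. Tdp1 at 1 nM final.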
DT40 TDP1 no CPT: qHTS for Inhibitors of human tyrosyl-DNA phosphodiesterase 1 (TDP1): qHTS in cells in absence of CPT; Potency, µM (series often up to 46.2 µM), inactives show at the highest dose activity change, negative = growth inhibition, hits mostly inhibitors; actives 15% (n = 420,000); DT40 Tdp1-/- hTDP1 cells, no CPT, ATP luminescence, 48 h; note: potency is the fitted concentration of half-maximal effect; % is set by controls: 0 for no effect and ±100 for the full control effect; nearly all actives have a fitted effect of over 55% in size
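No-CPT arm: Tdp1-/-;hTDP1 DT40 cells (400/well) plus compounds, incubated ≥48 hr at 37 °C. Readout CellTiter-Glo luminescence.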
TGFb inhibitor: qHTS for Inhibitors of TGF-b | actives 1.2% (n = 410,000) | AID 588855, 2011 | Potency, µM (series often up to 46.1 µM), for inactives: at the highest dose activity, negative = inhibition, actives largely listed as inhibitors | HepG2 CAGA-GFP TGF-b/SMAD3 reporter, GFP fluorescence, 18 h; TGF-beta stimulated, 500 pg/mL final; note: potency is the fitted concentration of half-maximal effect; % is set by controls: 0 for no effect and ±100 for the full control effect; nearly all actives have a fitted effect of over 65% in size
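TGF-beta reporter screen: HEPG2 CAGA-GFP, 1% FBS, 500 pg/mL TGF-beta final, 18 h; per-cell GFP summed per well; curves fitted and categorized by class.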
IL-1B inflam inh: qHTS for Inhibitors of Inflammasome Signaling: IL-1-beta AlphaLISA Primary Screen; THP-1 LPS/ATP IL-1B secretion, AlphaLISA, 16 h; stronger effect = lower value; activity change, % at 57.5 µM; actives 4.7% (n = 360,000); AID 743279, 2014; in the data active = activity change below about -50%; inconclusive = mostly about -30% to -49%; note: % is set by controls: 0 for no effect and ±100 for the full control effect
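Secreted IL-1B measured by AlphaLISA bead assay after 16 h compound exposure of THP-1 cells; compounds (final up to 57.5 uM) added 1 h before LPS (250 ng/mL) and ATP (1.25 mM) stimulation; lower signal means less secretion.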
HepG2 viability: qHTS for Inhibitors of TGF-b: Cytotox Counterscreen | HepG2 CAGA-GFP viability, ATP luminescence, 18 h | Potency, µM (doses to about 46.1 µM), without a hit: at the top dose activity change, negative = cytotoxicity, actives largely listed as cytotoxic | actives 0.76% (n = 410,000); note: potency is the fitted concentration of half-maximal effect
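CellTiter-Glo luminescence gave cytotoxicity after 18 hours at 37 degrees C. The cells were HepG2 CAGA-GFP in 1% FBS DMEM, stimulated with 500 pg/mL TGF-beta after compound addition. %Activity was normalised to no-cell wells (complete cell-killing) and DMSO (no toxicity), and curves were fitted and classified.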
An asterisk follows results filed as active; ? = inconclusive; / = no result given; [ ] = another dose, or the depositor's remark. Shown are actives, neighbours in structure and some others; about 18% of the full set was active somewhere. Unless noted, calls come from the whole dose curve; as a rule, active = well fitted curve in the direction sought with a large enough effect; inconclusive = small, poorly fitted or top-dose-only effect, or another doubt; inactive = no such curve, though single readings can be large; an effect the other way counts as inactive or inconclusive.

SMILES	TDP1 cell CPT	TDP1 inh	DT40 TDP1 no CPT	TGFb inhibitor	IL-1B inflam inh	HepG2 viability
CCc1ccc(NC(=O)CCCc2nnc3n(CC(C)C)c(=O)c4sccc4n23)cc1	21µM*	5%	23µM*	-24%	/	-14%
COC(=O)[C@@]12C[C@@H](CC(=O)NCc3ccc(OC)c(OC)c3)C(=O)N(Cc3ccccc3)C1=CCC(C)(C)C2	18µM*	/	?	/	-18	/
Cn1c(=O)n(Cc2ccco2)c(=N)c2c3c(sc21)CCC3	-22%	-2%	-29%	-3%	14	-14%
CC(=O)c1ccc2cccc3c2c1N=CN3C	-4%	-3%	-12%	87%	-59*	-5%
O=C(NCCc1ccc(Cl)cc1)c1ccc(CS(=O)(=O)c2ccc(Cl)cc2)o1	16µM*	0%	?	-14%	/	-13%
COCCNc1nc(Oc2cccc(NC(C)=O)c2)c2sc(-c3ccccc3)cc2n1	?	/	?	?	-22	-58%
COc1ccc(NC(=O)CN(C)S(=O)(=O)c2ccc(Cl)cc2)cn1	-4%	0%[56.1 µM]	-30%	-13%	14	-15%
CCC(CC)C(=O)N(C)c1c(C)nc2c(OCc3ccc(Cl)cc3)cccn12	8.2µM*	/	?	?	11	-30%
CC(C)C(C(=O)O)N1C(=O)/C(=C/c2ccc(Br)cc2)SC1=S (centres undefined)	/	7%	/	/	/	/
CC1(C)CC[C@]2(C(=O)O)CC[C@]3(CO)C(=CCC4[C@@]5(C)C[C@H](O)[C@H](O)[C@@](C)(C(=O)O)C5CC[C@]43C)[C@@H]2C1 (some centres undefined)	0%	-1%	0%	-8%	43	-12%
Cc1cccc(CNC(=O)CN2C(=O)CCCc3ccccc32)c1	-26%	-1%	-9%	0%	/	2%
COC(=O)[C@@]1(Cc2ccccc2)[C@H]2C(=O)N(C)C(=O)[C@H]2[C@H]2CN=C(SCC3CC3)N21	3.7µM*	-1%[56.1 µM]	-19%	?	-5	2%
C=C[C@@]1(C)CC[C@H]2C(=CC[C@@H]3[C@]2(C)CCC[C@@]3(C)C(=O)O)C1	/	7%	/	/	/	/
O=C(O)CCSC1CC(=O)N(c2ccccc2)C1=O (centres undefined)	-7%	/	10%	0%	14	-3%
CCN(CC)C(=O)[C@H]1C[C@H](CC(=O)NCc2ccc(OC)c(OC)c2)C(=O)N2CCc3c([nH]c4ccc(Cl)cc34)[C@]12C	?	2%[56.1 µM]	23µM*	?	16	-8%
CC[n+]1c(C)sc2c3ccsc3ccc21	23µM*	3%	16µM*	-6%	51	0%
CC1(c2ccccc2Cl)NC(=O)N(CC(=O)c2ccc3c(c2)OCO3)C1=O (centres undefined)	12%	-9%	-20%	6%	17	2%
CCCCN1C(=O)c2[nH]nc(-c3ccccc3O)c2C1c1ccc(OCc2ccccc2)cc1 (centres undefined)	18µM*	7%	?	3.5µM*	/	-70%
CN1CCN(CCCNc2c(C=O)c(=O)[nH]c3ccccc23)CC1	6%	/	6%	-2%	53	13%
COc1ccccc1N1CCN(CCC(=O)Nc2cccc(Cl)c2)CC1	-14%	/	-12%	-14%	0	-26%
CC(C)Oc1ccc(C(=O)NC2CCN(Cc3ccccc3)CC2)cc1	-33%	/	?	25%	-84*	-5%
CN(C)c1ccc(-c2ccnc3c2CC(C)(C(=O)NCc2cccc(Cl)c2)O3)cc1 (centres undefined)	23µM*	/	21µM*	?	?	-39%
COc1ccc(CCN2CC(C(=O)NCCc3cn[nH]c3)CCC2=O)cc1 (centres undefined)	-13%	0%	3%	0%	-23	-40%
O=C1N2CN(C(c3ccccc3)c3ccccc3)CN=C2SC1(CO)CO	?	-3%	?	7%	-4	-21%
COc1cc(C(=O)OC(COCCC(C)C)CN2CCOCC2)cc(OC)c1OC (centres undefined)	3%	/	-24%	/	/	/
SMILES	TDP1 cell CPT	TDP1 inh	DT40 TDP1 no CPT	TGFb inhibitor	IL-1B inflam inh	HepG2 viability
CCOc1ccc(Nc2nc(-c3cccc(Cl)c3)c3c(n2)-c2ccccc2OC3)cc1	-27%	-9%	?	-28%	/	-18%
CCOC(=O)C1=C(c2ccccc2)NC(=S)NC1c1cc([N+](=O)[O-])ccc1OC (centres undefined)	-25%	4%	?	-20%	-6	-6%
O=C(CSc1ncnc2nc[nH]c12)c1ccccc1	-29%	2%	?	-14%	-9	-30%
CCCCNC(=O)CCCn1c(=O)c2ccccc2n(Cc2ccccc2C)c1=O	?	5%	21µM*	-6%	/	13%
Cc1ccc(C[C@H](C(=O)O)N2C(=O)c3ccc(C(=O)O)cc3C2=O)c(C)c1	/	6%	/	/	/	/
O=C(COC(=O)/C=C/c1cn(-c2ccccc2)nc1-c1ccc2c(c1)OCCO2)NC1CCS(=O)(=O)C1 (centres undefined)	?	/	21µM*	-3%	?	-13%
CC(C)c1ccc(NC(=O)CSC2=Nc3ccccc3C3=NC(CC(=O)NCCc4ccccc4)C(=O)N23)cc1 (centres undefined)	?	4%	?	?	/	0%
CCc1c(C)c(C#N)c2nc3ccccc3n2c1Nc1cccc(C(F)(F)F)c1	16µM*	1%	16µM*	1%	/	-15%
CNC(=O)CCCCC(=O)N/N=C/c1ccc(Cl)cc1Cl	-7%	/	18%	-2%	-2	-2%
COc1ccc(N2CCN(C(=O)c3cccc(F)c3)CC2)c([N+](=O)[O-])c1	?	9%	?	-18%	-52*	-8%
O=C(CC1C(=O)NCCN1Cc1cccc(C(F)(F)F)c1)NCCc1cnccn1 (centres undefined)	-15%	1%	-4%	4%	3	-14%
N#Cc1c2c(c(NCc3ccco3)n3c1nc1ccccc13)CCC2	-59%	-2%	21µM*	-2%	55	-3%
Cc1ccc(SCC(=O)N(Cc2nc(-c3ccccc3)no2)C(C)C)cc1	18µM*	-5%	?	?	?	-1%
